Experimental data published in PubChem BioAssay (NCI).
About 83,000 compounds went through this panel and 20% of them were active in at least one assay; those are over-represented in the sample as a whole.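 Plates (96-well) were seeded with cells, treated with compound at one concentration, and incubated for 48 hours before percent growth was determined.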 The source made the active and inactive calls. Rule for the calls: active = growth percent below 10; inactive = the rest.

How the values were obtained:
Assay in all cases: NCI-60 one-dose screen, 48 h (100 = growth as untreated, 0 = no growth, -100 = all killed)
Conditions in all cases: 10 µM unless noted
SK-MEL-2 melanoma = system: SK-MEL-2 melanoma
EKVX NSCLC = system: EKVX NSCLC
SN12C renal = system: SN12C renal
UO-31 renal = system: UO-31 renal
TK-10 renal = system: TK-10 renal
ACHN renal = system: ACHN renal
CAKI-1 renal = system: CAKI-1 renal
A498 renal = system: A498 renal
CCRF-CEM leukemia = system: CCRF-CEM leukemia
MOLT-4 leukemia = system: MOLT-4 leukemia

Measured: growth

Nc1nc2c(c3ncccc13)C(c1ccc(Cl)c(Cl)c1)Cc1ncccc1-2 (stereo not given)
inactive: SK-MEL-2 melanoma 18.4% | EKVX NSCLC 44.5% | SN12C renal 34.1% | UO-31 renal 36.9% | TK-10 renal 29.5% | ACHN renal 30.2% | CAKI-1 renal 30.9%
active: A498 renal -13.5% | CCRF-CEM leukemia 2.45% | MOLT-4 leukemia 5.36%

CCOC(=O)/C=C/C(=O)[C@H](CC(C)C)NC(=O)[C@H](Cc1ccccc1)NC(=O)OCc1ccccc1
active: CCRF-CEM leukemia -18.5% | MOLT-4 leukemia 0.254%
inactive: SK-MEL-2 melanoma 99.8% | EKVX NSCLC 100% | SN12C renal 57.2% | UO-31 renal 44.7% | TK-10 renal 50.1% | ACHN renal 47.5% | CAKI-1 renal 74.8% | A498 renal 77.6%

CC1=CC(=O)CC(C)(C)[C@@]1(O)/C=C/[C@@H](C)O
inactive: SK-MEL-2 melanoma 112% | EKVX NSCLC 91.6% | SN12C renal 105% | UO-31 renal 95.3% | TK-10 renal 108% | ACHN renal 109% | CAKI-1 renal 97.2% | A498 renal 94.1% | CCRF-CEM leukemia 104% | MOLT-4 leukemia 108%

CC/C=C\C[C@H](O)C/C=C1/C(=O)C=C[C@@H]1C/C=C\CCCC(=O)OC(C)C
active: SK-MEL-2 melanoma -21.3% | SN12C renal -16.3% | UO-31 renal -72.6% | TK-10 renal -3.87% | ACHN renal -79.1% | CAKI-1 renal 9.27% | CCRF-CEM leukemia -28.8% | MOLT-4 leukemia -24.5%
inactive: EKVX NSCLC 15.9% | A498 renal 77.7%

NS(=O)(=O)c1ccc(Nc2nc3n[nH]c(Nc4ccccc4)c3c(=O)[nH]2)cc1
inactive: SK-MEL-2 melanoma 101% | EKVX NSCLC 107% | SN12C renal 103% | UO-31 renal 74.9% | TK-10 renal 106% | ACHN renal 109% | CAKI-1 renal 88.7% | A498 renal 88.9% | CCRF-CEM leukemia 105% | MOLT-4 leukemia 89.2%

CS(=O)CCCCCN=C=S (stereo not given)
active: SK-MEL-2 melanoma 6.73% | SN12C renal -17% | UO-31 renal 1.81% | TK-10 renal -27.7% | ACHN renal -45.5% | CAKI-1 renal -15.3% | A498 renal -25.9% | CCRF-CEM leukemia -7.32% | MOLT-4 leukemia -13%
inactive: EKVX NSCLC 12.8%

CCCC(=O)Oc1ccc(/C(=C(/CC)Cc2ccccc2)c2ccc(OCCN3CCCC3)cc2)cc1
inactive: SK-MEL-2 melanoma 103% | EKVX NSCLC 81.4% | SN12C renal 99.4% | UO-31 renal 66.5% | TK-10 renal 87.8% | ACHN renal 87.3% | CAKI-1 renal 85.2% | A498 renal 71.9% | CCRF-CEM leukemia 84.4% | MOLT-4 leukemia 51.6%

COc1ccc(C(=O)/C=C/c2cc3ccccc3[nH]c2=O)cc1
inactive: SK-MEL-2 melanoma 55.1% | EKVX NSCLC 79% | SN12C renal 45% | UO-31 renal 24.9% | TK-10 renal 24.7% | ACHN renal 57.9% | CAKI-1 renal 42.8% | A498 renal 47.4% | CCRF-CEM leukemia 19.5% | MOLT-4 leukemia 32.5%

CCCCCCCCCc1cc(CN2CCCCC2)c(O)c(CN2CCCCC2)c1
inactive: SK-MEL-2 melanoma 86.7% | EKVX NSCLC 37.5% | SN12C renal 71.9% | UO-31 renal 44.1% | TK-10 renal 81.1% | ACHN renal 63.5% | CAKI-1 renal 57.7% | A498 renal 75% | CCRF-CEM leukemia 61.7% | MOLT-4 leukemia 56%

COc1cc(/C=N/N(C)C)ccc1O
inactive: SK-MEL-2 melanoma 101% | EKVX NSCLC 105% | SN12C renal 94.9% | UO-31 renal 89.1% | TK-10 renal 94.5% | ACHN renal 100% | CAKI-1 renal 102% | A498 renal 75.7% | CCRF-CEM leukemia 94.5% | MOLT-4 leukemia 89.7%

Cc1ccc(/C=C2\Oc3cc(OCC(=O)c4ccc(Cl)cc4)ccc3C2=O)cc1
inactive: SK-MEL-2 melanoma 79.2% | EKVX NSCLC 107% | SN12C renal 116% | UO-31 renal 73.6% | TK-10 renal 130% | ACHN renal 95.2% | CAKI-1 renal 101% | A498 renal 113% | CCRF-CEM leukemia 176% | MOLT-4 leukemia 102%

COc1ccc(Cl)cc1Nc1nc(C(F)(F)F)ccc1C(=O)N/N=C/c1cccnc1
inactive: SK-MEL-2 melanoma 39% | EKVX NSCLC 48.5% | SN12C renal 62.7% | UO-31 renal 41.5% | TK-10 renal 49% | ACHN renal 36.7% | CAKI-1 renal 43.2% | A498 renal 40.8% | CCRF-CEM leukemia 13%
active: MOLT-4 leukemia 2%

CC(C)n1cc2c(N)ncnc2n1
inactive: SK-MEL-2 melanoma 89.5% | EKVX NSCLC 88.1% | SN12C renal 98.2% | UO-31 renal 90% | TK-10 renal 96.6% | ACHN renal 105% | CAKI-1 renal 79.4% | A498 renal 126% | CCRF-CEM leukemia 109% | MOLT-4 leukemia 98.2%

CCCCOc1ccc(NC(=O)n2nc(NC(C)=O)c3cc(NC(C)=O)ccc32)cc1
inactive: SK-MEL-2 melanoma 95% | EKVX NSCLC 68.7% | SN12C renal 92.2% | UO-31 renal 80.9% | TK-10 renal 89.9% | ACHN renal 95.3% | CAKI-1 renal 89.2% | A498 renal 105% | CCRF-CEM leukemia 62.1% | MOLT-4 leukemia 52%

CCOC(=O)c1cnc2ccc(Br)cc2c1Nc1cccc(S(=O)(=O)NC)c1
inactive: SK-MEL-2 melanoma 111% | EKVX NSCLC 96.2% | SN12C renal 103% | UO-31 renal 80.4% | TK-10 renal 114% | ACHN renal 98.3% | CAKI-1 renal 87.4% | A498 renal 77.7% | CCRF-CEM leukemia 105% | MOLT-4 leukemia 115%

NC(=S)N/N=C/c1cc(-c2cccc(N)c2)ccn1
active: ACHN renal 7.92% | CAKI-1 renal -9.57% | CCRF-CEM leukemia 6.08% | MOLT-4 leukemia 7.42%
inactive: SK-MEL-2 melanoma 45.5% | EKVX NSCLC 37.8% | SN12C renal 16.7% | UO-31 renal 12.4% | TK-10 renal 46.6% | A498 renal 37.3%

O=[N+]([O-])c1cccc(-c2nc3sccn3c2-c2ccnc(NCCCNS(=O)(=O)c3ccc(Br)cc3)n2)c1
inactive: SK-MEL-2 melanoma 47% | EKVX NSCLC 59.4% | SN12C renal 53% | UO-31 renal 22.7% | TK-10 renal 102% | ACHN renal 46.7% | CAKI-1 renal 41.4% | A498 renal 52.8% | CCRF-CEM leukemia 18.6% | MOLT-4 leukemia 19.7%

NS(=O)(=O)c1ccc(-n2ncc3c(=O)[nH]c(CN4CCN(c5cc6c(cc5F)c(=O)c(C(=O)O)cn6C5CC5)CC4)nc32)cc1
inactive: SK-MEL-2 melanoma 106% | EKVX NSCLC 92.6% | SN12C renal 95% | UO-31 renal 70% | TK-10 renal 119% | ACHN renal 94% | CAKI-1 renal 89.2% | A498 renal 102% | CCRF-CEM leukemia 93.4% | MOLT-4 leukemia 97%

COc1cc(-c2nc3ccccc3s2)ccc1NC(=O)COc1ccc(Cl)cc1
active: CAKI-1 renal 6.38%
inactive: SK-MEL-2 melanoma 78.5% | EKVX NSCLC 57.4% | SN12C renal 58.6% | UO-31 renal 47.3% | TK-10 renal 35.6% | ACHN renal 40% | A498 renal 97.3% | CCRF-CEM leukemia 98.5% | MOLT-4 leukemia 86%

COc1ccc(/C=C/C(=O)c2ccc(NC(=O)c3cc4cc5ccccc5nc4s3)cc2)cc1OC
inactive: SK-MEL-2 melanoma 103% | EKVX NSCLC 94.6% | SN12C renal 98.1% | UO-31 renal 88.5% | TK-10 renal 126% | ACHN renal 102% | CAKI-1 renal 98% | A498 renal 83.1% | CCRF-CEM leukemia 104% | MOLT-4 leukemia 114%

CC1=NNC(=O)C1C (stereo not given)
inactive: SK-MEL-2 melanoma 99.8% | EKVX NSCLC 102% | SN12C renal 96.1% | UO-31 renal 88.2% | TK-10 renal 377% | ACHN renal 103% | CAKI-1 renal 81.5% | A498 renal 88.6% | CCRF-CEM leukemia 97.1% | MOLT-4 leukemia 145%

Cn1c2ccccc2c2c3[nH]c(=O)[nH]c(=O)c3c3c4ccccc4n(C)c3c21
inactive: SK-MEL-2 melanoma 67% | EKVX NSCLC 29% | SN12C renal 33.7% | UO-31 renal 11.8% | TK-10 renal 36.4% | CAKI-1 renal 41.5% | CCRF-CEM leukemia 52.9% | MOLT-4 leukemia 49.4%
active: ACHN renal 7.31% | A498 renal -4.05%

OCCNCCNc1c2ccccc2nc2ccccc12
inactive: SK-MEL-2 melanoma 68.5% | EKVX NSCLC 109% | SN12C renal 52.2% | UO-31 renal 65.4% | TK-10 renal 82.7% | ACHN renal 65.3% | CAKI-1 renal 94.9% | A498 renal 83% | CCRF-CEM leukemia 65.4% | MOLT-4 leukemia 16.7%

COc1cc(OC)c(/C=C/S(=O)(=O)Cc2cnc(OC)c(N)c2)c(OC)c1
active: A498 renal -1.94% | MOLT-4 leukemia 1.79%
inactive: SK-MEL-2 melanoma 24.2% | EKVX NSCLC 37.9% | SN12C renal 23.7% | UO-31 renal 25.5% | TK-10 renal 27.9% | ACHN renal 25.7% | CAKI-1 renal 34% | CCRF-CEM leukemia 15.8%

CN[C@@]12CC3(C=CC(=O)C=C3)O[C@]1(Cc1ccc(OC)cc1)N(C)C(=O)N2
inactive: SK-MEL-2 melanoma 74.1% | EKVX NSCLC 75.8% | SN12C renal 44% | UO-31 renal 76.2% | TK-10 renal 88.6% | ACHN renal 44.4% | CAKI-1 renal 72.9% | A498 renal 75.6% | MOLT-4 leukemia 73%
active: CCRF-CEM leukemia 7.27%

COc1cc2c(=O)n(CC3CCCCC3)c3c4cc[nH]c4ncc3c2cc1OC
inactive: SK-MEL-2 melanoma 64% | EKVX NSCLC 63.9% | SN12C renal 25.7% | UO-31 renal 23.1% | TK-10 renal 49.8% | ACHN renal 26.8% | CAKI-1 renal 37.7% | CCRF-CEM leukemia 39.5% | MOLT-4 leukemia 49.5%
active: A498 renal -5.29%

CS(CCCCN=C=S)=NC(=O)c1c(F)c(F)c(F)c(F)c1F (stereo not given)
inactive: SK-MEL-2 melanoma 94.2% | EKVX NSCLC 97.8% | SN12C renal 61.1% | UO-31 renal 59.6% | TK-10 renal 66.6% | ACHN renal 52.4% | CAKI-1 renal 71.3% | A498 renal 112% | CCRF-CEM leukemia 36.8% | MOLT-4 leukemia 66.2%
